D1 antagonist: Antagonist of Human D 1 Dopamine Receptor: qHTS; D(1A) dopamine receptor (Homo sapiens), P21728; HEK293 TREx D1 cells, calcium flux, dopamine EC80; stronger effect = lower value; activity change, negative = inhibition, % at 10 µM; 360,000 tested, 3.2% active; in the data active = activity change below about -30%; note: % is set by controls: 0 for no effect and ±100 for the full control effect
Target sequence (P21728 whole entry, looked up): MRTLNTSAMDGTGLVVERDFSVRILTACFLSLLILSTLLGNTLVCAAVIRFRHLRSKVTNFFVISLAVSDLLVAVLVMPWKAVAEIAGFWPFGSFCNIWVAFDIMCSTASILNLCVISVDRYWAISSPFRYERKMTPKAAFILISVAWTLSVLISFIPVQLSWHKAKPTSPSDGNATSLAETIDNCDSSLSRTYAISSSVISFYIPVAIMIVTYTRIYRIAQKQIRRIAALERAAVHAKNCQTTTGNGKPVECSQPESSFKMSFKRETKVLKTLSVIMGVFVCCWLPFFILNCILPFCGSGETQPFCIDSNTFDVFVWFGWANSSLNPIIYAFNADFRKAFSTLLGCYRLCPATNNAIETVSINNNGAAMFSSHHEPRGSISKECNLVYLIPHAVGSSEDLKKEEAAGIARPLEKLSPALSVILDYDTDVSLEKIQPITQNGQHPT
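HEK293 T-REx cells expressing inducible, force-coupled D1 receptor; no-wash Ca dye, 30–90 min RT. Cmpd → 180 s read at 1 Hz → EC80 DA → 180 s read.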
D1 agonist: Allosteric Agonists of the Human D1 Dopamine Receptor: qHTS | D(1A) dopamine receptor (Homo sapiens), P21728 | HEK293 T-REx D1 cells, calcium flux, agonist mode | activation, % at 2 µM | 360,000 tested, 1% active; in the data active = activation above about 30%; note: 0% is about no effect
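Inducible HEK293 T-REx D1 cells, force-coupled to calcium signalling, were plated at 4000 cells/well with tetracycline and held overnight at 30 C. After no-wash calcium dye loading, compound-evoked calcium rise over 180 s flagged agonists.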
D1 potentiator: Potentiators of Human D1 Dopamine Receptor: qHTS; HEK293 TREx D1 cells, calcium flux, dopamine EC20 potentiation; potentiation, % at 10 µM; 360,000 tested, 0.036% active; AID 504651, 2011; in the data active = potentiation above about 30%; note: 0% is about no effect
D3 antag: qHTS of D3 Dopamine Receptor Antagonist: qHTS; 360,000 tested, 2.5% active; max response, negative = inhibition, %; D3R cells, DiscoveRx beta-arrestin luminescence, antagonist mode; stronger effect = lower value; AID 652054, 2013; in the data active = max response below about -50%; inconclusive = no clear call, values can overlap the other calls; note: % is set by controls: 0 for no effect and ±100 for the full control effect
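Cells expressing the human receptor were seeded at 1500 cells/well, incubated overnight at 37 degrees C in 5% CO2, then exposed to library compounds with dopamine controls for 90 minutes at 37 degrees C before luminescent detection.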
D3 ag: qHTS of D3 Dopamine Receptor Agonist: qHTS; D3R DiscoveRx beta-arrestin cells, luminescence, 90 min; D(3) dopamine receptor (Homo sapiens), P35462; 410,000 tested, 0.58% active; max activation, %; in the data active = max activation above about 30%; note: 0% is about no effect
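Cells at 1500/well, incubated overnight, then treated with pinned compounds (dopamine as control) for 90 min at 37 degrees C. DiscoveRx reagent added for 30 - 60 minutes at room temperature; luminescence read.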
The depositor's hits bear a star; ? = inconclusive; / = no result shown; ! = not active in a repeat. Only some compounds are listed: those with a hit (about 6% of all), similar ones and a draw of the others.

SMILES	D1 antagonist	D1 agonist	D1 potentiator	D3 antag	D3 ag
CCc1ccccc1NC(=O)c1cc(S(=O)(=O)N(CC)c2ccccc2)ccc1F	4	0	0	/	3
Cc1ccc(Cl)cc1Nc1sc(C(=O)c2ccccc2)c(N)c1S(=O)(=O)c1ccccc1	-51*	54*	3	/	10
CN(C)c1nc(-c2ccccc2)nnc1C(F)(F)F	6	1	-4	-64*	3
O=C(CNC(=O)C(c1ccccc1)c1ccccc1)N/N=C/c1ccc(O)cc1O	6	18	3	19	33*
O=C(NCCO)c1ccc(Cl)c(Cl)c1	1	-2	7	1	-2
COc1ccc(C(=O)C2CCCN(Cc3ccc(NC(C)=O)cc3)C2)cc1OC (configuration not stated)	-33*	-2	-6	-20	-8
CC1CCN(c2ccc3c(c2)S(=O)(=O)c2cccc(C(=O)NCc4cccc(F)c4)c2C3=O)CC1	13	188*	-4	100	106*
COc1cc(OC)c(NC(=O)CN(C)S(=O)(=O)c2ccc3c(c2)CCCC(=O)N3)cc1Cl	-7	7	0	/	8
O=C(NCc1ccccc1Cl)C1CCCN1C(=O)NCc1ccccc1 (configuration not stated)	-44*	1	-3	4	2
Cc1ccccc1NS(=O)(=O)c1ccc(C(=O)NCC(c2ccco2)N(C)C)cc1 (configuration not stated)	7	9	-4	-57*	-14
COc1ccccc1N1CCN(C(=O)c2ccc3c(c2)N(Cc2cc(C)ccc2C)C(=O)c2ccccc2S3(=O)=O)CC1	13	1	3	/	4
COc1ccc(Cl)cc1NC(=O)c1nn(-c2ccc(C)cc2)c(=O)n(C)c1=O	2	0	-1	/	2
Cc1ccc2nc(/C(C#N)=C\c3cc(C)n(-c4cccc([N+](=O)[O-])c4)c3C)[nH]c2c1	4	0	-2	-53*	-62
Cc1ccc(NC(=O)c2cc3c(=O)n(Cc4cccnc4)ccc3nc2C)cc1F	-13	0	-2	/	0
CCN1CN(CCc2ccccc2)CNC1=S	1	1	-1	12	10
Cc1ccc(OCC(=O)Nc2cccc(C(=O)OCc3cc(=O)n4cc(C)sc4n3)c2)cc1	-10	2	-1	/	3
Cc1cc(N2CCN(c3cccc(C(F)(F)F)c3)CC2)n2nc(-c3ccccc3C)nc2n1	10	5	2	/	-3
COc1cccc(N=C2NC(=O)/C(=C/c3cc([N+](=O)[O-])ccc3O)S2)c1	34	83*	3	-7	-7
O=C(NCc1ccccc1Cl)C1CCN(C(=O)N2CCOc3ccccc32)CC1	-2	1	-1	/	3
COc1ccc(S(=O)(=O)Cc2ccc(C(=O)NCCc3ccc(S(N)(=O)=O)cc3)o2)cc1	-35*	2	1	-30	-4
Cc1cc(C)cc(-n2c(SCC(=O)N3CCC(C)CC3)nc3c([nH]c4ccccc43)c2=O)c1	12	1	-1	/	2
O=C(Nc1ccc(F)cc1Cl)c1cnc(N2CCOCC2)c2ccccc12	4	0	-3	/	6
Cc1cc(NC(=O)COC(=O)CCS(=O)(=O)c2ccc(Cl)cc2)no1	9	1	-1	2	16
Cc1ccc(S(=O)(=O)NCc2nc3nc(C)cc(C)n3n2)c(C)c1	-65*!	4	-8	1	0
COc1cc(N=Nc2ccccc2C(=O)O)ccc1O	19	2	-2	-58*	-5
SMILES	D1 antagonist	D1 agonist	D1 potentiator	D3 antag	D3 ag
COc1cccc(NC(=O)Cn2c(=O)n(Cc3ccc(C(=O)NCc4ccc(C)cc4)cc3)c(=O)c3ccccc32)c1	-1	9	7	/	-4
Cc1cc(C)c(OCC(=O)Nc2cccc(NC(=O)c3ccco3)c2)c(Br)c1	-16	6	-9	43	34*
Cc1cc(C)c(/C=C(\C#N)C(N)=S)c(C)c1	8	17	-1	0	0
O=C(CN1CCC(n2nnc3cc(F)ccc32)CC1)NC1CC1	-49*	3	-5	-57*	-9
O=C(c1cc(-c2cccs2)on1)N1CCN(c2ccccc2)CC1	-38*	5	-10	14	-3
Cc1ccc(C)c(CN2C(=O)c3ccccc3S(=O)(=O)c3ccc(C(=O)N4CCc5ccccc54)cc32)c1	6	2	-2	/	4
CC(C)c1ccc(S(=O)(=O)c2cnc(=S)[nH]c2N)cc1	2	6	0	-59*	-7
CCOC(=O)c1ccc2c(c1)N(CC(=O)Nc1ccc(C)cc1C)C(=O)c1ccccc1S2	10	5	-2	/	2
Cc1ccc(-c2ccc(=O)n(CCC(=O)NCCc3ccccc3)n2)cc1	-12	-1	2	/	-6
COC(=O)c1c(-c2ccc(S(C)(=O)=O)cc2)sc2ccc(OC)cc12	/	/	/	0	22
O=C(NCc1ccc(Cl)cc1)c1cc(S(=O)(=O)N2CCCCC2)c[nH]1	-13	2	-4	-54*	-1
CC(C)=CCc1c2c(c3occ(-c4ccc(O)cc4)c(=O)c3c1O)C=CC(C)(C)O2	5	0	3	36	69*
O=C(NCc1cccs1)c1ccc(Cn2c(SCc3cccc(F)c3)nc3cccnc32)cc1	6	3	-2	/	-16
COc1ccc(/C=C2/CSC/C(=C/c3ccc(OC)c(OC)c3)C2=O)cc1OC	/	/	/	-50*	1
COc1ccc(CCNC(=S)NC(=O)c2ccccc2)cc1C	-33*	6	-7	-14	5
COc1ccc2sc(-c3ccc(SC)cc3)c(C#CCO)c2c1	/	/	/	112	62*
Nc1c(C(=O)c2ccccc2)sc2nsc(SCCN3CCOCC3)c12	-42*	194*	4	-9	7
CCCN(CC1CC1)c1cc2c(c3c1ccn3C)C1CCC2C1 (configuration not stated)	/	/	/	?	-14
O=C1CCN(Cc2ccc(O)cc2)CCN1[C@H](CO)c1ccccc1	1	1	4	-7	9
CC1=NNC(=O)/C1=C\c1cn(-c2ccccc2)nc1-c1cccs1	-40*	7	-18	?	-2
CCOc1ccc(-c2nonc2NC(=O)COc2ccccc2)cc1	5	7	-5	/	-1
